Measured values as given in the antibiotic and cytotoxicity screens of Wong et al. (2023).
The campaign covered roughly 39,000 compounds. About 1,500 (3.8%) were called active. For the sample, actives were picked, then their nearest neighbours and some compounds at random.

Tested on: HSkMC (human skeletal muscle cells)
Test: cytotoxicity call (relative viability < 0.9)
Settings: 10 µM

Row | SMILES | cytotoxicity call
1 | C[C@@H]1CN([C@H](C)CO)C(=O)c2cc(NS(=O)(=O)c3ccc(Cl)cc3)ccc2O[C@H]1CN(C)Cc1ccc(-c2ccccc2)cc1 | active
2 | C[C@@H]1CCCCO[C@H](CN(C)S(=O)(=O)c2cn(C)cn2)[C@H](C)CN([C@@H](C)CO)C(=O)c2cc(NC(=O)Nc3ccc(C(F)(F)F)cc3)ccc2O1 | inactive
3 | C[C@@H]1CN([C@H](C)CO)C(=O)c2cc(N(C)C)ccc2O[C@@H](C)CCCCO[C@H]1CN(C)C(=O)Nc1cccc2ccccc12 | inactive
4 | C[C@H]1CN([C@@H](C)CO)C(=O)c2cccc(NC(=O)Nc3ccc4c(c3)OCO4)c2O[C@@H]1CN(C)C(=O)Nc1cccc2ccccc12 | inactive
5 | C[C@H](CO)N1C[C@H](C)[C@H](CN(C)S(=O)(=O)c2ccccc2)OCCCC[C@H](C)Oc2ccc(NC(=O)NC3CCCCC3)cc2C1=O | inactive
6 | C[C@@H]1CN([C@H](C)CO)C(=O)Cc2cc(NC(=O)c3ccncc3)ccc2O[C@H]1CN(C)Cc1ccc2c(c1)OCO2 | inactive
7 | C[C@H]1CCCCO[C@H](CN(C)C(=O)C2CCCCC2)[C@@H](C)CN([C@@H](C)CO)C(=O)c2cc(NC(=O)Nc3cccc4ccccc34)ccc2O1 | inactive
8 | C[C@H](CO)N1C[C@H](C)[C@H](CN(C)Cc2ccc(Cl)c(Cl)c2)Oc2ccc(NC(=O)Cn3cnnn3)cc2C1=O | inactive
9 | C[C@@H]1CN([C@H](C)CO)C(=O)c2cc(N(C)C)ccc2O[C@@H](C)CCCCO[C@@H]1CN(C)S(=O)(=O)c1cn(C)cn1 | inactive
10 | Nc1ncnc2c1c(I)cn2[C@H]1O[C@@H](CO)[C@@H](O)[C@@H]1O | inactive
11 | Cn1c(-c2ccccc2)c[nH]c1=S | inactive
12 | C[C@H]1CN([C@@H](C)CO)C(=O)c2cc(NC(=O)Nc3ccc(C(F)(F)F)cc3)ccc2O[C@@H]1CN(C)Cc1ccncc1 | inactive
13 | COc1ccc2c3c([nH]c2c1)[C@H](CO)N(C[C@]13CCN(CC1)CC1CCCC1)C(=O)Nc1cccc(c1)F | inactive
14 | COc1ccc(NC(=O)Nc2ccc3c(c2)C(=O)N([C@@H](C)CO)C[C@@H](C)[C@@H](CN(C)S(=O)(=O)c2cccs2)OCCCC[C@H](C)O3)cc1 | inactive
15 | C[C@@H]1CN([C@H](C)CO)C(=O)c2cc(NC(=O)Nc3ccc(C(F)(F)F)cc3)ccc2O[C@@H](C)CCCCO[C@H]1CN(C)Cc1ccc(C(F)(F)F)cc1 | active
16 | C[C@@H]1CCCCO[C@@H](CN(C)C(=O)C2CCCCC2)[C@H](C)CN([C@@H](C)CO)C(=O)c2cc(NC(=O)Nc3ccc(C(F)(F)F)cc3)ccc2O1 | inactive
17 | Cc1ccc(S(=O)(=O)Nc2ccc3c(c2)CC(=O)N([C@@H](C)CO)C[C@H](C)[C@@H](CN(C)Cc2ccc(Oc4ccccc4)cc2)O3)cc1 | active
18 | CCCCCCCCCC(=O)N[C@@H](Cc1c[nH]c2ccccc12)C(=O)N[C@H](CC(N)=O)C(=O)N[C@@H](CC(=O)O)C(=O)N[C@@H]1C(=O)NCC(=O)N[C@@H](CCCN)C(=O)N[C@@H](CC(=O)O)C(=O)N[C@H](C)C(=O)N[C@@H](CC(=O)O)C(=O)NCC(=O)N[C@H](CO)C(=O)N[C@@H]([C@H](C)CC(=O)O)C(=O)N[C@@H](CC(=O)c2ccccc2N)C(=O)O[C@@H]1C | inactive
19 | C[C@@H]1CCCCO[C@@H](CN(C)C(=O)Nc2ccc3c(c2)OCO3)[C@H](C)CN([C@H](C)CO)C(=O)c2cc(NC(=O)Cc3ccccc3)ccc2O1 | inactive
20 | C[C@@H]1CN([C@H](C)CO)C(=O)c2cc(NC(=O)NC3CCCCC3)ccc2O[C@H]1CN(C)C(=O)Nc1cccc2ccccc12 | inactive
21 | C[C@@H]1CCCCO[C@@H](CN(C)C(=O)c2ccccc2)[C@@H](C)CN([C@H](C)CO)C(=O)c2cc(NC(=O)Cc3ccccc3)ccc2O1 | inactive

Row | SMILES | cytotoxicity call
22 | Cc1nn(C[C@@H](O)Cn2cnc3c2c(=O)n(C)c(=O)n3C)c(C)c1Br | inactive
23 | C[C@H]1CN([C@@H](C)CO)C(=O)c2c(c3ccccc3n2C)-c2ccccc2CO[C@H]1CN(C)C(=O)c1ccc(F)cc1 | inactive
24 | C[C@@H]1CN([C@H](C)CO)C(=O)c2cc(NC(=O)Nc3ccc(F)cc3)ccc2O[C@@H](C)CCCCO[C@@H]1CN(C)Cc1ccccc1 | inactive
25 | C[C@H](CO)N1C[C@H](C)[C@H](CN(C)Cc2ccc(C(F)(F)F)cc2)Oc2ccc(NS(=O)(=O)c3ccc(Cl)cc3)cc2C1=O | active
26 | CNc1nc(OCC#N)nc(N2CCCCC2)n1 | inactive
27 | Cc1noc(C)c1NC(=O)Nc1ccc2c(c1)C(=O)N([C@@H](C)CO)C[C@H](C)[C@@H](CN(C)S(=O)(=O)c1ccc(Cl)cc1)OCCCC[C@@H](C)O2 | inactive
28 | C[C@@H]1CCCCO[C@@H](CN(C)CC2CCCCC2)[C@@H](C)CN([C@@H](C)CO)C(=O)c2cc(NC(=O)Nc3cccc4ccccc34)ccc2O1 | active
29 | C[C@@H]1CN([C@@H](C)CO)C(=O)c2cccc(NC(=O)Nc3ccccc3)c2O[C@H]1CN(C)Cc1ccc(-c2ccccc2)cc1 | active
30 | C[C@H]1CN([C@@H](C)CO)C(=O)c2cccc(NC(=O)Nc3ccc(C(F)(F)F)cc3)c2O[C@@H]1CN(C)C(=O)Nc1ccc(F)cc1 | inactive
31 | C[C@H](CO)N1C[C@H](C)[C@H](CN(C)S(=O)(=O)c2ccc(F)cc2)Oc2ncc(C#CCN(C)C)cc2C1=O | inactive
32 | C[C@H]1CN([C@@H](C)CO)S(=O)(=O)c2ccc(C#Cc3ccncc3)cc2O[C@@H]1CN(C)C(=O)Nc1ccc2c(c1)OCO2 | inactive
33 | COc1ccc(NC(=O)Nc2ccc3c(c2)C(=O)N([C@H](C)CO)C[C@@H](C)[C@@H](CN(C)Cc2ccc(Cl)c(Cl)c2)O3)cc1 | inactive
34 | COc1ccc(S(=O)(=O)Nc2ccc3c(c2)C(=O)N([C@@H](C)CO)C[C@H](C)[C@@H](CN(C)Cc2ccc(Cl)c(Cl)c2)O3)cc1 | active
35 | CC(C)(C)[S@@](=O)N1Cc2cc(C(=O)N3CCc4ccccc4C3)nc(-c3cccc(-c4ccncc4)c3)c2[C@H]1CCO | inactive
36 | C[C@H](CO)N1C[C@H](C)[C@H](CN(C)Cc2ccccc2)Oc2ncc(-c3cccc(C(F)(F)F)c3)cc2C1=O | inactive
37 | OC[C@@H]1CC[C@@H]2O[C@H](CCc3ccc(C#Cc4ccccc4)cc3)[C@H](n3cc(-c4ccccc4)nn3)C[C@@H]2O1 | active
38 | COc1ccccc1CN(C)C[C@@H]1OCc2ccccc2-c2c(n(C)c3ccccc23)C(=O)N([C@H](C)CO)C[C@H]1C | inactive
39 | C[C@@H]1CN([C@H](C)CO)C(=O)c2cccc(NC(=O)Nc3ccc(F)cc3)c2O[C@H]1CN(C)C(=O)Nc1ccc(C(F)(F)F)cc1 | inactive
40 | C[C@@H]1CN([C@@H](C)CO)C(=O)c2cc(NC(=O)Nc3ccccc3)ccc2O[C@@H](C)CCCCO[C@H]1CN(C)S(=O)(=O)c1ccc(C(F)(F)F)cc1 | inactive
41 | C[C@@H]1CN([C@@H](C)CO)C(=O)Cc2cc(NC(=O)CCC(F)(F)F)ccc2O[C@H]1CN(C)Cc1ccc(Cl)c(Cl)c1 | active
